# Calls of active or inactive are those of the source.
# Experiments:
# [1] = system: Plasmodium falciparum Sir2 (PF13_0152, Sir2A); experiment: pfSir2 binders on small-molecule microarrays, primary screen, biochemical, small-molecule microarray, 635 nm fluorescence (AID 1098); conditions: small-molecule microarray binding, fluorescence 635 nm; higher = more signal;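 further: score merges spot fluorescence intensity with its signal-to-noise ratio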
# [2] = small-molecule microarray binders of probe aDKK1, primary screen, biochemical, biotinylated probe, 635/667 nm fluorescence (AID 1099); conditions: higher = more signal;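 further: score merges 667nm spot fluorescence with signal to noise across triplicate slides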
# [3] = small-molecule microarray binders of probe aCHRDL2, primary screen, biochemical, biotinylated probe, 635/667 nm fluorescence (AID 1100); conditions: higher = more signal
# [4] = splicing luciferase reporter signal modulators, primary screen, spliceosome inhibition project, cell-based, HEK293, splice +/- reporter (AID 1101); conditions: luminescence, 24 h, higher = more signal, called active from +8 up or from −8 down;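 further: HEK293 cells carrying a splicing-competent luciferase reporter gene; test concentration not given here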
# [5] = target: Fibroblast growth factor 10 (Homo sapiens) (UniProt O15520); experiment: FGF10 binders on small-molecule microarrays, primary screen, biochemical, small-molecule microarray, 635 nm fluorescence (AID 1102); conditions: FGF10 binding, fluorescence 635 nm, higher = more signal
# Fibroblast growth factor 10 (Homo sapiens), sequence (O15520 whole entry, looked up): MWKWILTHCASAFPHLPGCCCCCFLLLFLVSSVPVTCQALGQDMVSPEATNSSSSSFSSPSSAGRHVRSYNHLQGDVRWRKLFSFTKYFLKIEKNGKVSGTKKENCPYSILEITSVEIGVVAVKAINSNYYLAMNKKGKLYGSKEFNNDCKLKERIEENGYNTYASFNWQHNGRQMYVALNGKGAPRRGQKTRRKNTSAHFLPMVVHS
# [6] = system: glycogen synthase kinase-3 (GSK3A per assay name; protocol says GSK3B); experiment: GSK3 binders on small-molecule microarrays, primary screen, biochemical, small-molecule microarray, 635 nm fluorescence, GSK3A (AID 1103); conditions: small-molecule microarray binding, fluorescence 635 nm; higher = more signal; further: the record names both GSK3A and GSK3B
# [7] = target: Epidermal growth factor receptor (Homo sapiens) (UniProt P00533); experiment: EGFR binders on small-molecule microarrays, primary screen, biochemical, small-molecule microarray, 635 nm fluorescence (AID 1104); conditions: EGFR binding, higher = more signal;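 further: score merges 667 nm emission intensity with spot signal to noise over triplicate slides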
# Epidermal growth factor receptor (Homo sapiens), sequence (P00533 whole entry, looked up): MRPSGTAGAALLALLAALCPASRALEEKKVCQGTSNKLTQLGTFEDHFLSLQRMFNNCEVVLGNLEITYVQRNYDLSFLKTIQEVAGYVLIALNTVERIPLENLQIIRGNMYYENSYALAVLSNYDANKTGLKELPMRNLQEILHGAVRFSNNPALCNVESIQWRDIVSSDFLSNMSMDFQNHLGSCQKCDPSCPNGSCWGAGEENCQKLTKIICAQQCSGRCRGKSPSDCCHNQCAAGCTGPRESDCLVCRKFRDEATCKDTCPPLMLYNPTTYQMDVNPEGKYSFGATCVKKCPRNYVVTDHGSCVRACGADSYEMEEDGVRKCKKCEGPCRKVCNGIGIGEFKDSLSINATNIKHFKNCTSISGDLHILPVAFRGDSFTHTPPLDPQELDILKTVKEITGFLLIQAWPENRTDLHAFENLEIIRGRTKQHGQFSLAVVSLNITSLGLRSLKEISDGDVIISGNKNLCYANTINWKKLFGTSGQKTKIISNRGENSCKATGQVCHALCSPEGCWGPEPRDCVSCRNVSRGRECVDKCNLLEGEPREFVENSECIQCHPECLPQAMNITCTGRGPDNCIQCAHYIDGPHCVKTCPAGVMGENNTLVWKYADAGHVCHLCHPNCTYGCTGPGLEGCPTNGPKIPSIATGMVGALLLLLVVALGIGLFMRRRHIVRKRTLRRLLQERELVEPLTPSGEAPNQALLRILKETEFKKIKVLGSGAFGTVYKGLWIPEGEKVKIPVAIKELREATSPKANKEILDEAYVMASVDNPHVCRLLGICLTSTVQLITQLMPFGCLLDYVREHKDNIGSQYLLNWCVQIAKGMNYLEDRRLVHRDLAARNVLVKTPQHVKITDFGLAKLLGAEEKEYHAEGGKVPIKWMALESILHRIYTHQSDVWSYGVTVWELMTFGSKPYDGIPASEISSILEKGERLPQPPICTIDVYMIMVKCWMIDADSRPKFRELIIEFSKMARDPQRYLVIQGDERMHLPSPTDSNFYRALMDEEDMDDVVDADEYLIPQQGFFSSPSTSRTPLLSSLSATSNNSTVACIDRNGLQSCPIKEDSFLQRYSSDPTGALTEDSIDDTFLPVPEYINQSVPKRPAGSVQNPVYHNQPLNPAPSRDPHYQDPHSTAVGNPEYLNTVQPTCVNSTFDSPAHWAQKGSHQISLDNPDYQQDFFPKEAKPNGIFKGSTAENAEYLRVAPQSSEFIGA
# [8] = target: Follistatin-related protein 3 (Homo sapiens) (UniProt O95633); experiment: FSTL3 binders on small-molecule microarrays, primary screen, biochemical, small-molecule microarray, 635 nm fluorescence (AID 1105); conditions: FSTL3 binding, higher = more signal;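 further: score merges emission near 667 nm and signal to noise per printed spot across three slides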
# Follistatin-related protein 3 (Homo sapiens), sequence (O95633 whole entry, looked up): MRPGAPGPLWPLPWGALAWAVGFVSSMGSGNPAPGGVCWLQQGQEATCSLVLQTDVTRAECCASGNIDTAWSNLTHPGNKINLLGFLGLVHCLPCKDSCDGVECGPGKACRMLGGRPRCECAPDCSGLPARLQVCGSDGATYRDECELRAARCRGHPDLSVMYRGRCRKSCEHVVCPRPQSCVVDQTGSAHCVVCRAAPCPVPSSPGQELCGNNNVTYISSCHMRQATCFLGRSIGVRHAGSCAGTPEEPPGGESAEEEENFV
# [9] = target: Dickkopf-related protein 1 (Homo sapiens) (UniProt O94907); experiment: DKK1 binders on small-molecule microarrays, primary screen, biochemical, small-molecule microarray, 635 nm fluorescence scan (AID 1106); conditions: DKK1 binding, higher = more signal;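 further: score merges emission near 667 nm with signal to noise over three replicate slides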
# Dickkopf-related protein 1 (Homo sapiens), sequence (O94907 whole entry, looked up): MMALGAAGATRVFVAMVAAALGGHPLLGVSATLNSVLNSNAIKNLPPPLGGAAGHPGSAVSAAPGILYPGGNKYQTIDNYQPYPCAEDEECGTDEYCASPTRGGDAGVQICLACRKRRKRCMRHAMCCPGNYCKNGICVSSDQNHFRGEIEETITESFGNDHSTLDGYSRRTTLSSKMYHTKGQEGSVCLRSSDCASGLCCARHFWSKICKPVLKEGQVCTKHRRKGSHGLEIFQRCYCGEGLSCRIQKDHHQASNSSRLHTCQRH
# [10] = system: Inhibin beta A chain (activin A); experiment: INHBA (activin A) binders on microarrays, primary screen, biochemical, small-molecule microarray, 635 nm fluorescence scan (AID 1107); conditions: small-molecule microarray binding, higher = more signal;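 further: mouse activin A protein probed at 4.33 µg/mL on printed slides; score merges bound-protein fluorescence near 667 nm with spot signal-to-noise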
# [11] = system: Human papillomavirus type 1a protein E7 (residues 44-93); experiment: HPV1a E7 fragment binders on microarrays, primary screen, biochemical, small-molecule microarray, residues 44-93, 635 nm fluorescence (AID 1108); conditions: small-molecule microarray binding, fluorescence 635 nm; higher = more signal;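 further: E7 fragment applied at 1 µg/mL in TBST for 1 h at 4 C; score combines spot fluorescence with its signal to noise ratio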
# [12] = modulators of HCV replicon luciferase signal, primary screen, HCV replication inhibitor project, Huh7 cells, luciferase reporter (AID 1109); conditions: 48 h, higher = more signal;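 further: huh7 hepatoma cells harbouring a luciferase neomycin HCV replicon reporter; luciferase luminescence as measure of HCV replicon replication; test concentration not given here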
# [13] = target: Left-right determination factor 2 (Homo sapiens) (UniProt O00292); experiment: LEFTY2 binders on small-molecule microarrays, primary screen, biochemical, small-molecule microarray, 635 nm fluorescence scan (AID 1110); conditions: LEFTY2 binding, higher = more signal
# Left-right determination factor 2 (Homo sapiens), sequence (O00292 whole entry, looked up): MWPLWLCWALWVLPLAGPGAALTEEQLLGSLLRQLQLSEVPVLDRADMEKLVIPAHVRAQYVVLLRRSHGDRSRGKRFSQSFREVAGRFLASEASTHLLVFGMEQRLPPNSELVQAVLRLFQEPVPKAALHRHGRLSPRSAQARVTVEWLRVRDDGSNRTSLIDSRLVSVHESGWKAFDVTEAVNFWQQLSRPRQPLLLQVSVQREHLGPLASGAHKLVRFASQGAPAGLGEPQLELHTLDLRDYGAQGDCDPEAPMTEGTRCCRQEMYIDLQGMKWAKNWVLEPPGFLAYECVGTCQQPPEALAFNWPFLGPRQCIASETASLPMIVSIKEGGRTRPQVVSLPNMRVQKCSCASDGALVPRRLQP
# [14] = target: Calmodulin-1 (Homo sapiens) (UniProt P0DP23); experiment: CALM1 binders on microarrays, EGTA buffer, profiling panel, biochemical, small-molecule microarray, Cy5-labelled CALM1 (AID 1111); conditions: Cy5-CALM1 binding fluorescence, higher = more signal;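 further: labelled calmodulin applied in Tris saline Tween buffer holding calcium plus EGTA and DTT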
# [15] = target: Calmodulin-1 (Homo sapiens) (UniProt P0DP23); experiment: calcium-bound CALM1 binders on microarrays, profiling panel, artefact control for SMM control-protein annotation, biochemical, small-molecule microarray, Cy5-labelled CALM1, plus calcium (AID 1112); conditions: Cy5-CALM1 binding fluorescence, higher = more signal;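 further: score merges spot fluorescence with signal to noise from triplicate slides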
# [16] = small-molecule microarray binders of probe aWnt5a, primary screen, biochemical, biotinylated probe, 635/667 nm fluorescence (AID 1113); conditions: higher = more signal;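 further: score merges 667 nm fluorescence intensity with signal-to-noise per printed feature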
# [17] = small-molecule microarray binders of probe aShh, primary screen, biochemical, biotinylated probe, 635/667 nm fluorescence (AID 1114); conditions: higher = more signal;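 further: probe is biotin-labelled aShh protein from a stem cell growth factor screen; measures binding of labelled protein to compounds printed on the slide; score merges feature fluorescence at 667 nm with signal-to-noise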
# [18] = small-molecule microarray binders of probe aNog, primary screen, biochemical, biotinylated probe, 635/667 nm fluorescence (AID 1115); conditions: higher = more signal;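 further: probe is biotinylated aNog protein used at 0.15 µg/mL for 1 h at 4 C; z-score combines 667 nm fluorescence of each spot with its signal to noise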
# [19] = target: Torsin-1A-interacting protein 1 (Homo sapiens) (UniProt Q5JTV8); experiment: LAP1 binders from COS7 cell lysate, primary screen, small-molecule microarray, 635/667 nm fluorescence (AID 1116); conditions: COS7-hLAP1 lysate binding, 635 nm fluorescence, higher = more signal
# Torsin-1A-interacting protein 1 (Homo sapiens), sequence (Q5JTV8 whole entry, looked up): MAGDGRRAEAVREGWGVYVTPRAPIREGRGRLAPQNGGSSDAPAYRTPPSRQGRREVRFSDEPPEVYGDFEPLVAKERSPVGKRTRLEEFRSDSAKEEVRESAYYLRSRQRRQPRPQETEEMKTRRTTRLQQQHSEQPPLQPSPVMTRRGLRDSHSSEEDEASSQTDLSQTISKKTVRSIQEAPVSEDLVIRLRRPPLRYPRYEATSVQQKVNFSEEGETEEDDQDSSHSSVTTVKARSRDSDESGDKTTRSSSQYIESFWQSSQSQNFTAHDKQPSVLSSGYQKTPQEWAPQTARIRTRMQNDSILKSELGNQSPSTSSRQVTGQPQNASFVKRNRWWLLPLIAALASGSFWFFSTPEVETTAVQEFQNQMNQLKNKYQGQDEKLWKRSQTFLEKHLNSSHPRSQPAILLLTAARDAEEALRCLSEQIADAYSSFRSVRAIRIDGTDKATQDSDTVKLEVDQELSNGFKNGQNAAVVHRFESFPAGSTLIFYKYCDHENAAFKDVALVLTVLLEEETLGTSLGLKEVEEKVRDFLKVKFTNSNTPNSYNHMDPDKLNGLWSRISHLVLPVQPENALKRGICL
# [20] = target: Alpha-bungarotoxin (Bungarus multicinctus) (UniProt P60615); experiment: alpha-bungarotoxin binders on microarray, profiling panel, artefact control for SMM control protein annotation, biochemical, small-molecule microarray, Alexa647 label, 635/667 nm fluorescence (AID 1117); conditions: alpha-BTX-A647 binding fluorescence, higher = more signal
# Alpha-bungarotoxin (Bungarus multicinctus), sequence (P60615 whole entry, looked up): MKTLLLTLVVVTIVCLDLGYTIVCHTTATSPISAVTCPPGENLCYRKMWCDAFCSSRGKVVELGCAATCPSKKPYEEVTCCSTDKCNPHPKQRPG
Compound,composite z-score [1],composite z-score [2],composite z-score [3],z-score [4],composite z-score [5],composite z-score [6],composite z-score [7],composite z-score [8],composite z-score [9],composite z-score [10],composite z-score [11],z-score [12],composite z-score [13],composite z-score [14],composite z-score [15],composite z-score [16],composite z-score [17],composite z-score [18],composite z-score [19],composite z-score [20]
Cc1ccccc1C(O)C1C=CC2C(=O)N(C)C(=O)C2N1Nc1ccc([N+](=O)[O-])cc1[N+](=O)[O-] (stereo not given),0.878,0.647,0.831,-0.311 (inactive),1.11,1.28,0.226,1.17,-0.53,0.648,1.45,0.265,0.0979,1.43,1.08,0.14,0.254,-0.235,1.24,1.36
COc1cc(C(O)C2C=CC3C(=O)NC(=O)C3N2Nc2ccc(Cl)cc2Cl)cc(OC)c1OC (stereo not given),1.18,0.88,1.12,0.734 (inactive),0.746,0.189,-0.0874,1.28,-0.675,1.11,1.44,0.221,-0.118,2.03,0.866,0.0809,-0.0243,1.22,1.22,0.877
CC(C)C[C@@H]1NC(=O)[C@@H]2C[C@H](C(=O)NCCCC[N+](C)(C)C)[C@H](c3cccc(OCCO)c3)N2C1=O,1.66,-0.184,-0.103,-0.44 (inactive),0.59,0.914,0.357,1.31,1.95,0.88,-0.832,-0.604,1.01,-0.863,0.348,-0.0236,0.151,-0.198,1.05,0.324
COC(=O)[C@@]1(Cc2ccc(F)cc2)[C@H]2c3cc(C(=O)N(C)C)n(Cc4ccc(C)c(F)c4F)c3C[C@H]2CN1C(=O)c1ccccc1,0.0477,0.871,1.03,-0.509 (inactive),0.158,-0.224,0.558,-0.0326,-0.693,1.39,1.33,-1.34,-0.0601,1.61,0.962,0.0037,0.141,-0.0053,0.692,0.298
C=CC[C@]1(C(=O)N2CCOCC2)N=C(c2ccc(OCCCO)cc2)O[C@H]1c1ccccc1CN=[N+]=[N-],1.55,0.0557,0.948,-0.244 (inactive),1.24,0.0251,-0.124,0.879,-0.121,0.58,1.42,-1.85,0.366,1.84,0.403,0.127,0.398,1.88,1.94,0.948
CC(C)C[C@H]1NC(=O)[C@H](C)NC(=O)[C@@]23C(=O)N[C@@H](Cc4ccccc4)C2[C@H](C)[C@@]2(C)O[C@H]2C3/C=C/C/C=C\CNC1=O (stereo not given in full),0.0682,-0.597,-0.376,0.271 (inactive),-0.148,-0.294,-0.0275,0.461,0.29,1.55,0.84,-0.201,-0.206,-0.893,-0.806,-0.166,-0.123,0.202,0.462,-0.086
CCOC(=O)C1=CC[C@@H](c2cccc(Br)c2)N(S(=O)(=O)c2ccc(C)cc2)[C@H]1c1ccc([N+](=O)[O-])cc1,1.47,0.448,-0.0145,-0.183 (inactive),1.2,0.356,0.877,1.32,0.82,0.784,1.42,-0.802,0.868,0.855,0.69,0.0433,-0.138,0.822,1.1,1.05
COC(=O)[C@@]1(Cc2ccc(OC)cc2)[C@H]2c3cc(C(=O)N(C)C)n(Cc4cc(F)c(F)c(F)c4)c3C[C@H]2CN1C(=O)c1ccccc1,0.85,1.59,1.03,-2.2 (inactive),0.519,1.02,0.261,0.745,-0.958,0.882,1.43,-2.04,0.159,2.29,1.17,0.225,0.75,1.73,1.19,1.86
O=[N+]([O-])c1ccc(C[n+]2ccc(-c3ccc(CO)cc3)cc2)o1,1.2,-0.0024,0.192,-0.0885 (inactive),0.527,0.213,0.224,1.45,0.253,1.86,0.418,0.007,0.187,-0.165,0.451,-0.001,0.172,0.327,1.12,1.49
CC(C)C(CO)N1C(=O)[C@@H]2[C@H]3C(=O)OCC=C[C@H]3OC23C=CCN(CCN2CCOCC2)C(=O)[C@@H]13 (stereo not given in full),1.15,-0.385,-0.538,0.653 (inactive),-0.505,-0.118,-0.409,0.351,0.286,0.934,-0.0831,-0.911,-0.0025,-0.229,-1.32,-0.176,-0.0709,-0.0719,-0.128,0.451
COC(=O)C(CC#Cc1ccc2c(c1)[C@]1(C(=O)N2)[C@H](c2ccc(O)cc2)N2[C@H](c3ccccc3)[C@H](c3ccccc3)OC(=O)[C@H]2[C@@H]1C(=O)O)C(=O)OC,1.26,-0.114,0.374,-0.226 (inactive),0.159,-0.375,-0.297,0.528,-0.217,0.201,0.69,-0.76,0.029,0.351,0.0474,-0.175,-0.206,-0.124,-0.347,0.33
